DT40 TDP1 CPT = DT40-hTDP1 cell growth loss with CPT; 420,000 tested, 12% active; AID 686979; chicken DT40 Tdp1-/-;hTDP1 cells + 20 nM CPT, ATP luminescence, 48 h; Potency, µM (series often up to 46.2 µM), without a hit: top-dose activity change, negative = growth inhibition, hits mostly inhibitors; also: potency is read from the fitted curve at half-maximal effect; nearly all actives have a fitted effect of over 55% in size
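Cell growth measured by CellTiter-Glo luminescence after a minimum 48 h, 37 C compound exposure with 20 nM CPT in Tdp1-knockout DT40 cells stably expressing hTDP1, seeded 400/well; qHTS titration format.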
RORgamma inh = ROR gamma (mouse) transcription inhibition; P51450; Drosophila S2 Gal4-RORgamma UAS-luciferase reporter, 20 h; Potency, µM (series often up to 53.6 µM), without a hit: at the highest dose activity change, negative = inhibition, usual class: inhibitors; 310,000 tested, 5.4% active; AID 2551; also: potency is read from the fitted curve at half-maximal effect; nearly all actives have a fitted effect of over 60% in size
Target sequence (P51450 whole entry, looked up, the tested form may be a part): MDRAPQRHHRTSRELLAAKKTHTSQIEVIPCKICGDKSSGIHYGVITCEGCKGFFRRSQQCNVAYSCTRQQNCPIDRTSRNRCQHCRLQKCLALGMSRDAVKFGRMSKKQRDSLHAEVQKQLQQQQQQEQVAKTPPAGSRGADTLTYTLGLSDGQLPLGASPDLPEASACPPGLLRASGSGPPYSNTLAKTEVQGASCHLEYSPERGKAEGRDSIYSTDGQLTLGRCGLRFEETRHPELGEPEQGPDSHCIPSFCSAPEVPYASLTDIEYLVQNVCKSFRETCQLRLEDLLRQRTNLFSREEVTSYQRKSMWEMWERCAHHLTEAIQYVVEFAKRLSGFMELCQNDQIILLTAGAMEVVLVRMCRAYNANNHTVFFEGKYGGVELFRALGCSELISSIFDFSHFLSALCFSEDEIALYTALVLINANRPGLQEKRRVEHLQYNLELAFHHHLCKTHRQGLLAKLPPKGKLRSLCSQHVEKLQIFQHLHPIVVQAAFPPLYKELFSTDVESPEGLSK
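In this cell-based reporter format, copper sulfate (700 uM final) drives Gal4–ROR gamma fusion expression from a metallothionein promoter in Drosophila Schneider cells; compounds preincubated 1 hr, reporter read after 20 hr at ambient temperature.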
VP16 counter = inhibits Gal4-VP16 luciferase reporter, ROR gamma counter-screen | Potency, µM (series often up to 53.6 µM), without a hit: at the top dose activity, negative = inhibition, usual class: inhibitors | 310,000 tested, 3.5% active | Drosophila S2 Gal4-VP16 UAS-luciferase, luminescence, 20 h;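 also: Gal4-VP16 expression switched on by copper sulfate through the metallothionein promoter; potency is read from the fitted curve at half-maximal effect; nearly all actives have a fitted effect of over 50% in size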
LDHA block = LDHA (human) enzyme inhibition. P00338. purified LDHA, NADH/diaphorase-resazurin fluorescence; active compounds read low. activity change, % (values are at about 110 or 230 µM). 480,000 tested, 0.15% active. AID 1347041; in the data active = activity change below about -30%; inconclusive = mostly about -25% to -30%;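 also: plate controls were DMSO wells for no effect and wells without enzyme for full effect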
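Human LDH5 at 2 nM final in Tris HCl pH 7.4 with 0.06 mM NADH and 0.2 mM pyruvate, reacted 5 minutes at room temperature. Remaining NADH coupled via diaphorase/resazurin; resorufin fluorescence read at 0 and 20 minutes, normalized to enzyme-free and DMSO wells.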
IL-1B inflam inh = inhibitors of inflammasome signaling (IL-1 beta secretion); activity change, % at 57.5 µM; THP-1 LPS/ATP IL-1B secretion, AlphaLISA, 16 h; active compounds read low; 360,000 tested, 4.7% active; in the data active = activity change below about -50%; inconclusive = mostly about -30% to -49%
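THP-1 cells pretreated 1 hr with compounds (up to 57.5 uM final), then stimulated with LPS (250 ng/mL final) plus ATP (1.25 mM final); secreted IL-1B measured by AlphaLISA after 16 hr, decreased signal indicating inhibition.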
DT40 TDP1 no CPT = qHTS for Inhibitors of human tyrosyl-DNA phosphodiesterase 1 (TDP1): qHTS in cells in absence of CPT | Potency, µM (highest dose often 46.2 µM), for inactives: top-dose activity change, negative = growth inhibition, actives largely listed as inhibitors | DT40 Tdp1-/- hTDP1 cells, no CPT, ATP luminescence, 48 h | 420,000 tested, 15% active; also: potency is read from the fitted curve at half-maximal effect; nearly all actives have a fitted effect of over 55% in size
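Seeded 400 DT40-hTDP1 cells/well (vehicle DMSO, no 20 nM CPT); pinned compounds; ≥48 hr at 37 °C; CellTiter-Glo luminescence as viability measure.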
* hit, by the source's call; ? = inconclusive; · = not tested or not shown; [ ] = another dose, or the depositor's remark. Only some compounds are listed: those with a hit (about 18% of all), similar ones and a draw of the others. Unless noted, calls follow the shape of the dose curve; as a rule, active = well fitted curve in the direction sought with a large enough effect; inconclusive = small, poorly fitted or top-dose-only effect, or another doubt; inactive = no such curve, though single readings can be large; an effect the other way counts as inactive or inconclusive. Unless noted, % is scaled to controls: 0 for no effect and ±100 for the full control effect.

SMILES	DT40 TDP1 CPT	RORgamma inh	VP16 counter	LDHA block	IL-1B inflam inh	DT40 TDP1 no CPT
COC(=O)c1ccc(OCC2c3cc(OC)c(OC)cc3CCN2C(=O)C2CC2)cc1 (stereo unspecified)	?	34.2%	-11.1%	-2.8	?	?
COc1cc(NC2c3ccccc3C(=O)N2Cc2ccc3c(c2)OCO3)cc(OC)c1OC (stereo unspecified)	-7.3%	17.5%	6.1%	7.9	-7.1	?
Cc1ccc(CNC(=O)c2cnc(N3CCCCC3)c3ccccc23)cc1	?	·	·	3.0	·	16.4µM*
Cc1ccc2nc(-c3cccc(NC(=O)CSc4ccc(Cl)cc4)c3)oc2c1	25.9µM*	·	·	-2.6	·	9.2µM*
CCc1cc(=O)oc2cc(OC(C)C(=O)NCc3ccc(S(N)(=O)=O)cc3)ccc12 (stereo unspecified)	·	·	·	6.1	·	·
C/C(=N\NC(=O)c1cccc(O)c1)c1cccc(NC(=O)c2ccc(F)cc2)c1	10.3µM*	13.6%	-26.4%	-1.8	-28.4	?
CCN(CC)CC(O)Cn1c(C)c(-c2ccccc2)c2cc([N+](=O)[O-])ccc21 (stereo unspecified)	20.6µM*	?	-19.9%	1.3	-76.6*	9.2µM*
CCc1cccc(NC(=O)CSc2nc3c(=O)[nH]cnc3n2CC)c1	·	·	·	3.3	·	·
O=c1cc(-c2c(F)c(F)c(F)c(F)c2F)oc2c(F)c(F)c(F)c(F)c12	·	2.51µM*	3.16µM*	·	·	·
Cc1cc(C)c(S(=O)(=O)NCC(c2cccs2)S(=O)(=O)c2ccccc2)c(C)c1 (stereo unspecified)	1.16µM*	·	·	9.1	·	4.11µM*
O=C(N/N=C/c1cccnc1)c1cc2ccccc2o1	-3.5%	27.4%	2.4%	-13.1	-7.3	-21.8%
COc1ccccc1OCc1ccc(C(=O)Nc2ccc(C)c(C)c2)o1	23.1µM*	·	·	-0.2	·	?
CCOC(=O)N1CCN(c2cc(NCCC(=O)O)c3c4c(onc24)-c2ccccc2C3=O)CC1	?	-3.1%[0.365 µM]	·	16.2	-63.9*	?
COc1ccccc1/C=C/C(=O)c1ccc(OCc2ccccc2)cc1OCc1ccccc1	·	·	·	-4.3	·	·
Cc1occc1C(=O)N/N=C/C(Br)=C\c1ccccc1	18.4µM*	-38.5%	?	-2.5	?	11.6µM*
CC[C@]12c3[nH]c4ccc(OC)cc4c3CCN1C(=O)C(CC(=O)NC/C=C(\C)CCC=C(C)C)C[C@@H]2C(=O)N1CCN(C(=O)C2CC2)CC1 (stereo partly specified)	?	·	·	1.3	-62.4*	?
COc1ccc(C(=O)Nc2ccc3c(c2)N(C2CCCC2)C(=O)c2ccccc2S3)cc1OC	10.3µM*	·	·	2.1	·	5.17µM*
Cc1ccccc1C(=O)NC(=S)Nc1ccccc1C(=O)O	-12.7%	21.4%	24.2%	-5.9	18.0	-5.5%
O=C(NNC1CC(c2ccccc2)=NN1C(=O)c1ccccc1)c1ccccc1 (stereo unspecified)	25.9µM*	25.6%	-3.7%[10 µM]	3.8	-6.9	23.1µM*
O=C(NCCCNC(=O)C1CCCCC1)C1CCCCC1	·	·	·	0.4	·	·
Cc1cc(NC(=O)C(C)SCC(=O)Nc2ccc(Br)cc2Br)no1 (stereo unspecified)	?	·	·	-5.4	-5.3	13µM*
CCCCCCOC(=O)C(C#N)c1nc2ccccc2nc1N1CCN(C)CC1 (stereo unspecified)	?	14.5%	-8.4%	2.7	-24.7	?
S=c1[nH]nc(-c2ccccn2)n1/N=C/c1ccc(Cl)c(Cl)c1	-17.2%	7.08µM*	-23.4%	-2.0	·	-20.1%
CCCN(CCC)c1nc(OC(C(F)(F)F)C(F)(F)F)nc(N2CCOCC2)n1	·	·	·	0.8	·	·
CCOc1ccc(C(C)NC(=O)c2snnc2CC)cc1OCC (stereo unspecified)	·	·	·	-18.5	·	·
SMILES	DT40 TDP1 CPT	RORgamma inh	VP16 counter	LDHA block	IL-1B inflam inh	DT40 TDP1 no CPT
Cc1nc(N2CCOCC2)c2c(C(=O)N3CCN(c4ccccc4)CC3)c(C)oc2n1	-7.7%	·	·	-7.7	·	0.1%
CCOc1ccccc1CNC(=O)C1CCN(S(=O)(=O)N2CCC(C)CC2)CC1	?	·	·	-3.9	-19.0	?
Cc1ccc(C(=O)n2c(=S)nc3ccccn32)cc1	·	1.58µM*	?	·	·	·
CN1CCN(c2nc(-c3ccccc3)ncc2S(=O)(=O)c2ccccc2)CC1	-9.8%	-29.0%	13.8%[10 µM]	-5.2	-51.6*	?
CCC(CC)C(=O)Nc1sc2c(c1C#N)CCC(C)C2 (stereo unspecified)	·	·	·	3.5	·	·
CCN1C(=O)C2C(c3ccc(O)c(OC)c3)NC(C)(C(=O)OC)C2C1=O (stereo unspecified)	1.8%	1.5%[10 µM]	7.1%	-8.5	33.4	-15.3%
c1ccc(Cn2ccnc2)c(CNC2CCCCCC2)c1	·	·	·	2.4	·	·
Cc1ccc(C(=O)N(Cc2nnc(-c3ccccc3Cl)o2)C2CC2)o1	?	·	·	-6.0	-9.7	18.4µM*
CCCNC(=O)c1ccc(COc2ccc(CCC)cc2OC)o1	?	?	-0.7%	-4.8	?	14.6µM*
CC(=O)N1CCC(=NNc2ncc(C(F)(F)F)cc2Cl)CC1	?	3.16µM*	?	-7.8	110.8	?
O/N=C/c1ccccc1OCc1ccccc1Cl	1.0%	-18.0%	-5.3%	-3.1	-27.3	-17.8%
O=C1c2ccccc2NC(c2c(Cl)cccc2Cl)N1Cc1ccccc1 (stereo unspecified)	16.4µM*	?	-12.8%	0.2	?	18.4µM*
COc1ccc(N2CC(C(=O)N3CCN(c4cccc(C(F)(F)F)c4)CC3)CC2=O)cc1 (stereo unspecified)	·	·	·	4.0	·	·
COc1cccc(CNC(=O)c2cnc(N3CCCCC3)c3ccccc23)c1	14.6µM*	·	·	3.9	·	?
O=C(CCc1nc2ccccc2o1)NC1CCCCC1	·	·	·	2.8	·	·
CCC(C(=O)O)C1OC(C(C)C(O)C(C)C(=O)C(CC)C2OC3(C=CC(O)C4(CCC(C)(C5CCC(O)(CC)C(C)O5)O4)O3)C(C)CC2C)C(C)CC1C (stereo unspecified)	·	0.891µM*	0.447µM*	·	·	·

Screens from PubChem BioAssay.
